# ZTA DNA inh = counter-screen for EBNA-1 inhibitors: inhibitors of Epstein-Barr virus ZTA. P03206. ZTA-DNA binding, fluorescence polarization. inhibition, % at 11 µM. actives 0.15% (n = 320,000). AID 2234; in the data active means inhibition above about 33%
# NR3A LBD binder = NR3A (human) ligand-binding domain modulation. NR3A LBD differential scanning fluorimetry, Tm shift; 0% = protein alone, 100% = glycine-bound protein. Tm shift relative to glycine control, % at 25 µM. AID 1259313. actives 2.5% (n = 340,000);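 active means melting temperature shift of at least 10% of the positive control shift, at one fixed dose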
# Rpn11 block = inhibitors of human proteasome Rpn11. AID 588493. actives 0.59% (n = 360,000). inhibition, % at 20 µM. human 26S proteasome, Ub4-pepOG fluorescence polarization; 20S core pre-blocked with epoxomicin. O00487;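 active means inhibition at 20 µM, scaled to each plate's controls, above about 33%, limit read from the data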
# EBNA-1 inh = blocks EBNA-1 binding to DNA; EBNA-1 DNA binding, fluorescence polarization; inhibition, % at 14.8 µM; AID 1950; actives 0.34% (n = 300,000); in the data active means inhibition above about 28%
# TPT1 inh = C. albicans TPT1 enzyme inhibition; actives 0.81% (n = 300,000); recombinant caTPT1, FP RNA substrate dephosphorylation; inhibition, % at 5 µM;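 active means inhibition above the mean of all tested compounds plus 3 SD, set per screening campaign, cut at about 24% in these data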;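 further: plate controls were DMSO alone for no effect and ferristatin control at 100 nM for full effect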
# dFosB act = activators of mouse delta FosB homodimer. P13346. purified delta FosB, TAMRA-CDK5 oligo fluorescence polarization; percent of positive-control signal above neutral wells. activation, % at 25 µM. actives 0.99% (n = 340,000). AID 493131;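 active means mean activation above about 17%, with every replicate also reaching it, limit read from the data, passing the limit was not always enough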
# Rpn11 confirm = confirmation of human proteasome Rpn11 inhibitors | shares compounds with Rpn11 block | purified human 26S proteasome, Ub4-pepOG fluorescence polarization; proteasome pretreated with epoxomicin | inhibition, % at 20 µM | actives 29% (n = 1,900) | AID 602318
# MMP-2 inh = MMP-2 (human) inhibition counter-screen; recombinant MMP-2, FRET peptide cleavage fluorescence; inhibition, % at 20 µM; shares compounds with Rpn11 block; actives 4% (n = 1,900);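 further: human MMP-2 activated beforehand with APMA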
# Target sequence (P08253 whole entry, looked up): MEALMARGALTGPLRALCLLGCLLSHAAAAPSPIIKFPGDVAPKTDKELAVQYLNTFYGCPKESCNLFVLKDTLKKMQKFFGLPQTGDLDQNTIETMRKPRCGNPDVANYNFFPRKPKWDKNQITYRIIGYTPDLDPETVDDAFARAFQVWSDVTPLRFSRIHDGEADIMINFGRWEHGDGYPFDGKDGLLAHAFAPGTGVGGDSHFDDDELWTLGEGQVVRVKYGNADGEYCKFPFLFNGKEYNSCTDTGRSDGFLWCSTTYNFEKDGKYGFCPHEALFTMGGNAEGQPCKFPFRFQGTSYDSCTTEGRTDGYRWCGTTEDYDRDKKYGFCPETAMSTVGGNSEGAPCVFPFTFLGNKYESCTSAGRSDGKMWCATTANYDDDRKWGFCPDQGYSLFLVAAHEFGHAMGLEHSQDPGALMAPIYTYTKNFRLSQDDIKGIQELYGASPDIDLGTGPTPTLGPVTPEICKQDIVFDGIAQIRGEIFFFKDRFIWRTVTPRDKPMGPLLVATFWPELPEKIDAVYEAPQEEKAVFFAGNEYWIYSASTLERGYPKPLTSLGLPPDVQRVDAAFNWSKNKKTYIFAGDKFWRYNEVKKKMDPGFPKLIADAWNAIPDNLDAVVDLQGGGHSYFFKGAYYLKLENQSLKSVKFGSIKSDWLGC
# Thrombin inh = thrombin (bovine) inhibition counter-screen | shares compounds with Rpn11 block | bovine thrombin cleavage of Ub4-pepOG, fluorescence polarization | inhibition, % at 20 µM | actives 13% (n = 1,900) | AID 602333;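 active means mean inhibition at least 40% at 20 µM, or signal 3 deviations below plate average, so some actives read negative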;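 further: plate controls were thrombin with DMSO for no effect and buffer wells lacking thrombin for full effect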
# * marks the source's active call; other numbers are inactive results; · = no result shown; ! = not active in a repeat. This is a sample that favours compounds with a hit; in the whole collection about 4.5% have one here. Unless noted, no stated cut-off is given here; in the data, active means inhibition above about 40%; inactive means the rest.
SMILES,ZTA DNA inh,NR3A LBD binder,Rpn11 block,EBNA-1 inh,TPT1 inh,dFosB act,Rpn11 confirm,MMP-2 inh,Thrombin inh
O=C(CCl)c1ccc2[nH]c(=O)oc2c1,8,0,4,5,2,-3,·,·,·
COc1ccccc1-c1c(C)oc2c(CN3CCCCC3C)c(O)ccc2c1=O (stereo unspecified),-7,0,0,-8,-2,2,·,·,·
Fc1ccc(OCc2nc3ccccc3s2)cc1,-4,2,20,-18,13,1,·,·,·
CCCC(=O)Nc1ccccc1-c1nnn(CC(=O)Nc2ccc(OC)cc2)n1,-7,-3,-7,13,-3,10,·,·,·
Cc1ccccc1NC(=O)c1cc(C(=O)c2cc(Cl)ccc2O)cn(-c2ccccc2C)c1=O,0,14*,47*,-11,12,6,11,-79,-17
CC(C)C(=O)NC(c1ccccc1)c1cc([N+](=O)[O-])c2cccnc2c1O (stereo unspecified),-4,-5,45*,3,1,0,47*,43*,-1
N#CC(C(=O)NCCc1ccccc1)c1nc2ccccc2nc1N1CCCCC1 (stereo unspecified),11,0,102*,5,0,1,-81,-68,-79
CC(=O)N/N=C(/c1ccccc1)C(O)c1ccccc1 (stereo unspecified),·,1,4,·,·,1,·,·,·
Cc1ccsc1/C=N/n1c(-c2cc(-c3ccccc3)n[nH]2)n[nH]c1=S,4,1,53*,-11,-2,7,100*,20,14
CN(C)c1ccc(/C=C2/C=C(c3ccc4c(c3)CCCC4)OC2=O)cc1,-7,0,69*,4,6,-8,-6,-50,-14
COc1ccc(-c2[nH]ncc2CNC(C)c2cn(C)nc2C)c(F)c1 (stereo unspecified),-17,-1,11,-12,-7,3,·,·,·
COc1nc(-c2ccccc2)ccc1-c1noc(-c2cccnc2)n1,11,-3,44*,9,4,-11,-6,-24,-7
O=C(CCN1C(=O)/C(=C/C=C/c2ccccc2)SC1=S)Nc1ccccn1,-9,2,38*,-2,20,-12,-2,-10,-34
FC(F)Sc1ccc(NC(=S)NC2CCC(NC(=S)Nc3ccc(SC(F)F)cc3)CC2)cc1 (stereo unspecified),13,17*,143*,-3,-5,1,9,21,-1
Cc1nnc(N/N=C\c2ccc(-c3ccccc3[N+](=O)[O-])o2)n1N,5,-2,65*,-3,7,-4,0,-37,-3
O=C1C(=Cc2cn(-c3ccccc3)nc2-c2ccc(OCc3ccccc3F)cc2)SC(=S)N1CCS(=O)(=O)O,·,·,83*,·,·,·,103*,58*,163*
COc1ccccc1-c1ccc(/C=C2/C=C(C)OC2=O)o1,2,0,31,7,13,-17,·,·,·
COc1ccccc1NC(=O)Nc1nc(CC(=O)Nc2cc(F)ccc2F)cs1,9,21*,46*,5,11,-7,11,-10,-14
CC(C1SC(=S)NC1=O)C1SC(=S)NC1=O (stereo unspecified),·,·,53*,·,·,·,42*,24,33
CC(=O)Oc1ccc(N(C(C)=O)S(=O)(=O)c2ccc(C)cc2)c2ccccc12,-1,-2,1,3,0,-8,·,·,·
O=C(N/N=C/c1ccccc1Br)c1cccc(S(=O)(=O)N2CCOCC2)c1,-9,0,-7,·,·,-7,·,·,·
CCOC(=O)C1=C(C)N=c2s/c(=C\c3ccc(C(=O)O)cc3)c(=O)n2C1c1ccc(F)cc1 (stereo unspecified),·,3,-2,·,·,0,·,·,·
COc1ccc(C(=O)O)cc1S(=O)(=O)Nc1ccccc1C(=O)NCc1ccc2c(c1)OCO2,4,0,-9,·,·,6,·,·,·
CC1=NN(C(C#N)c2c(C)nn(Cc3ccccc3)c2C)C(C)(C)C1 (stereo unspecified),-6,-2,-4,-3,1,-1,·,·,·
O=C(NCc1cccnc1)c1cc(C2CCCCN2S(=O)(=O)c2ccc(F)cc2F)on1 (stereo unspecified),·,·,-14,·,·,·,·,·,·
SMILES,ZTA DNA inh,NR3A LBD binder,Rpn11 block,EBNA-1 inh,TPT1 inh,dFosB act,Rpn11 confirm,MMP-2 inh,Thrombin inh
CNC(=O)COc1ccccc1C(=O)Nc1ccc2c(c1)oc1ccccc12,-6,0,-1,8,-4,-3,·,·,·
CCC(C)NC(=O)C1c2cc(OC)c(OC)cc2C(=O)N(C)C1c1cccs1 (stereo unspecified),-16,0,158*,-16,0,-5,-12,-25,-10
Cc1nc2c(C)cccc2c2c1CCS2,-11,0,-2,-10,-3,5,·,·,·
CC(=O)Nc1ccc(N/C=C/C(=O)c2ccc(Cl)cc2)cc1,11,0,98*,2,3,-6,40,-30,14
O=C(O)/C(=C\c1ccccc1OC(F)F)Sc1nnc(-c2ccc(F)cc2)o1,0,-4,-2,3,5,-5,·,·,·
CCN(c1ccccc1)S(=O)(=O)c1c(C)noc1C,·,2,-5,·,·,-16,·,·,·
NC(c1csc(Nc2nncc3ccccc23)n1)C1CCCCC1 (stereo unspecified),·,·,-3,·,·,·,·,·,·
CCC(C)(C)NC(=O)CCn1c(-c2ccccc2)cc(C(C)=O)c1C,-8,-2,-8,-3,1,-2,·,·,·
Cc1cc(OCC(=O)NNC(=O)CCc2ccccc2)ccc1Br,2,-4,-3,-3,-3,-3,·,·,·
CCOc1ccc(N2CC(C(=O)N3CCN(c4ccccn4)CC3)CC2=O)cc1 (stereo unspecified),-1,-1,-3,-12,1,0,·,·,·
N#CC(=C=[N-])c1nc2ccccc2nc1-[n+]1ccccc1,-10,1,45*!,-2,2,2,-8,-28,-3
Cc1cccc2cc(C#N)c(SCC(=O)Nc3ccccc3N3CCOCC3)nc12,4,1,36*,-6,10,-10,14,-44,-20
O=C(Nc1ccc(Cl)c(Cl)c1)Nc1nnc(-c2ccncc2)s1,-7,13*,161*,-4,2,-5,21,-45,12
COC(=O)C(C)N1C(=O)S/C(=C\c2cc(C)n(-c3ccccn3)c2C)C1=O (stereo unspecified),14,0,136*,12,-1,-2,1,-25,1

# Bioassay records as filed in PubChem BioAssay.
